# Measured values reported in the supplement of paper PMC10849652.
# About 7,900 targets were measured; listed, in parts, are those with a hit and a random draw of the rest. About 0.6% of all pairs of compound and target were hits. Values without a mark were called inactive.
# Legend:
# Experiment in all cases: log2 fold change, soluble protein after heating vs DMSO (PISA); higher = thermal stabilisation; K562 cells, 10 uM, 30 min; active = over 0.2 and 3.5 SD of the protein, either way, in both replicates (recomputed)
# [1] = compound: CC[C@@H]1C(=O)N(C)c2cnc(Nc3ccc(C(=O)NC4CCN(C)CC4)cc3OC)nc2N1C1CCCC1
# Summary of the method: (§1)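 Quantification of soluble protein used TMTpro 16plex LC-MS/MS, with channel sums equalised. Samples were the supernatant after 21,000xg for 90 min of pooled aliquots from K562 cells (2×10^6 cells/mL) treated with 10 μM compound for 30 min, heated for 3 min over 48°C-58°C, and extracted in PBS with 0.5% NP-40 at 4°C. Values, from duplicates, describe thermal stability against control samples on a log2 fold-change scale.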
# volasertib = compound: CC[C@@H]1C(=O)N(C)c2cnc(Nc3ccc(C(=O)N[C@H]4CC[C@H](N5CCN(CC6CC6)CC5)CC4)cc3OC)nc2N1C(C)C [volasertib]
# Summary of the method: as §1
# [2] = compound: CC[C@H](C)N1C=C(C2=C(C=C(C=C21)C3=CN=C(C=C3)N4CCNCC4)C(=O)NCC5=C(C=C(NC5=O)C)C)C
# Summary of the method: as §1
# epoxomicin = compound: CC[C@H](C)[C@@H](C(=O)N[C@@H]([C@@H](C)O)C(=O)N[C@@H](CC(C)C)C(=O)[C@]1(CO1)C)NC(=O)[C@H]([C@@H](C)CC)N(C)C(=O)C [epoxomicin]
# Summary of the method: as §1
# [3] = compound: CCn1c(C(=O)N(C2CC2)C2CC2)cc2c3c(ncn3C)c(Nc3cc(C)n(C)n3)nc21
# Summary of the method: as §1
# [4] = compound: CCn1cc(-c2ccnc3[nH]c(-c4cccc(CN(C)C)c4)cc23)c(-c2ccc(NC(=O)N(C)C)cc2)n1
# Summary of the method: as §1
# [5] = compound: CN(C)CC(=O)Nc1ccc2[nH]c(=O)c3ccccc3c2c1
# Summary of the method: as §1
# rosiglitazone = compound: CN(CCOC1=CC=C(C=C1)C[C@H]2C(=O)NC(=O)S2)C3=CC=CC=N3 (racemic) [rosiglitazone]
# Summary of the method: as §1
# [6] = compound: CN1C2=C(C3=C1C(=O)N(N=C3)CC4=CC(=CC=C4)N)SC(=C2)S(=O)C
# Summary of the method: as §1
# [7] = compound: CN1CCC(CNc2ccc3ncc(-c4cccc(OC(F)(F)F)c4)n3n2)CC1
# Summary of the method: as §1
# Sequence of UniProt Q96BW9 (Q96BW9 whole entry, looked up): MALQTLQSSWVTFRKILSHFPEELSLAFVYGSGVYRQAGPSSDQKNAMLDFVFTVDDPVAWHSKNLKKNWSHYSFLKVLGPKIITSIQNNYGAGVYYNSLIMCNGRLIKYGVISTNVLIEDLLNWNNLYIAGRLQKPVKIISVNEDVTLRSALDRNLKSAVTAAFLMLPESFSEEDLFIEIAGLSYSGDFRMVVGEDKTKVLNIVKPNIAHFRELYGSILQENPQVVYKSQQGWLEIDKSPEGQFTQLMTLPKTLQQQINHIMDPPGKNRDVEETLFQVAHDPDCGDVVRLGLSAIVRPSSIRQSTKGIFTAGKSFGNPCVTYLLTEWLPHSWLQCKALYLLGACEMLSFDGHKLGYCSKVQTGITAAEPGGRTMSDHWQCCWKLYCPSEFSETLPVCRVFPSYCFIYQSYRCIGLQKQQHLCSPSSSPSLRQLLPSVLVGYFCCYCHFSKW
# Sequence of UniProt Q8IWZ8 (Q8IWZ8 whole entry, looked up): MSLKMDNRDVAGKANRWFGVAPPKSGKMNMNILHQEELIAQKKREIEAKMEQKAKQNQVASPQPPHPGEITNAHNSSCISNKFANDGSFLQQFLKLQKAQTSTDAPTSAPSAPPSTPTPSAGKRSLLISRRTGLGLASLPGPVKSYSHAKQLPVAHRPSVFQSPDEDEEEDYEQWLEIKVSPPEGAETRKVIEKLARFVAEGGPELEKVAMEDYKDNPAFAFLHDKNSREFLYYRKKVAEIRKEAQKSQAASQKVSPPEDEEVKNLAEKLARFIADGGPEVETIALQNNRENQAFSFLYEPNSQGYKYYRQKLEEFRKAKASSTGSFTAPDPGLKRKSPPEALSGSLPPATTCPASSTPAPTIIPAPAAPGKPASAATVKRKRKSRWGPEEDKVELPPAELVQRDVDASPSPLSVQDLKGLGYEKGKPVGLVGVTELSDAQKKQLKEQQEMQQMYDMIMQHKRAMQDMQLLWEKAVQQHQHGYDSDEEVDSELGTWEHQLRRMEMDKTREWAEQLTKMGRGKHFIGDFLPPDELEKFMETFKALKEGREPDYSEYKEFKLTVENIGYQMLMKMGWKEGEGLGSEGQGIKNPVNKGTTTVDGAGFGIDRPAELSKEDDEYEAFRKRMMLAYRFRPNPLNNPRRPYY
# Sequence of UniProt Q8WXA9 (Q8WXA9 whole entry, looked up): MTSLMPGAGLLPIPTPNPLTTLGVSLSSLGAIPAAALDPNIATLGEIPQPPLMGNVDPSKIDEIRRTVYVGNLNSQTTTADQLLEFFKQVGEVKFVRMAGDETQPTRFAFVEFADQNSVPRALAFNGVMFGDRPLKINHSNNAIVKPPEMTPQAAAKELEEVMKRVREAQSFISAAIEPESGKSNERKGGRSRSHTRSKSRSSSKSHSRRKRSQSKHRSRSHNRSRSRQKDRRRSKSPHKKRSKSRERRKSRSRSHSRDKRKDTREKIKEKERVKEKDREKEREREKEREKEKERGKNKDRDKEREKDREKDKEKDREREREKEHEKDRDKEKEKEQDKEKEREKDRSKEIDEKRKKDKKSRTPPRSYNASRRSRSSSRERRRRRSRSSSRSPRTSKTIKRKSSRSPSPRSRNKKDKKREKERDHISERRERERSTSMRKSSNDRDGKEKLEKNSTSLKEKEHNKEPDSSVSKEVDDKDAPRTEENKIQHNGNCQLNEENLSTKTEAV
# Sequence of UniProt P56962 (P56962 whole entry, looked up): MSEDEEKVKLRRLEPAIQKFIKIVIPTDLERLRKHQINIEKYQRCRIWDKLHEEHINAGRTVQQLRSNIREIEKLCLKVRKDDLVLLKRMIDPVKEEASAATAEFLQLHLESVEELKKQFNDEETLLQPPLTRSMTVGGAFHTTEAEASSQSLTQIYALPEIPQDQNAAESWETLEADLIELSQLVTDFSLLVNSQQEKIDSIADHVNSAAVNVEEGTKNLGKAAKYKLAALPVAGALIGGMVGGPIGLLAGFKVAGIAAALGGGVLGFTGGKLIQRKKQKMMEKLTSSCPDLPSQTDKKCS
# Sequence of UniProt Q92581 (Q92581 whole entry, looked up): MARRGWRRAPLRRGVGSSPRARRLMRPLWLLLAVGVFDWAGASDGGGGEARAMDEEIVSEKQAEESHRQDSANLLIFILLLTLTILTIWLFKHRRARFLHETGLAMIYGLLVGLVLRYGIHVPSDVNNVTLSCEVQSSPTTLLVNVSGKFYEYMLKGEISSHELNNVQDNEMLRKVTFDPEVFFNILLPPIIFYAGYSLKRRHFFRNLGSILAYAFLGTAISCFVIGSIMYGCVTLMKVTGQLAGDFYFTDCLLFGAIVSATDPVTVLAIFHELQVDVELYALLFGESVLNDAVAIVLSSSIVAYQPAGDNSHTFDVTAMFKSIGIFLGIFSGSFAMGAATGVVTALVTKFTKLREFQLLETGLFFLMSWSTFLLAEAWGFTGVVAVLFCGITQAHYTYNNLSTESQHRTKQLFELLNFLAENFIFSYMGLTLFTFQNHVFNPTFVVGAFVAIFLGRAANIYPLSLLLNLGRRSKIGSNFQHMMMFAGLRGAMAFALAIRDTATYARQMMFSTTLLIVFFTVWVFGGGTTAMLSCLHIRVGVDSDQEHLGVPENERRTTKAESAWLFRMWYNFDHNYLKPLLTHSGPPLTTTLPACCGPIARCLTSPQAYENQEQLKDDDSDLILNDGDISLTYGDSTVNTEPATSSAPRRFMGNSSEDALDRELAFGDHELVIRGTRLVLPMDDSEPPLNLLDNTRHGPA
# Sequence of UniProt Q9NXE4 (Q9NXE4 whole entry, looked up): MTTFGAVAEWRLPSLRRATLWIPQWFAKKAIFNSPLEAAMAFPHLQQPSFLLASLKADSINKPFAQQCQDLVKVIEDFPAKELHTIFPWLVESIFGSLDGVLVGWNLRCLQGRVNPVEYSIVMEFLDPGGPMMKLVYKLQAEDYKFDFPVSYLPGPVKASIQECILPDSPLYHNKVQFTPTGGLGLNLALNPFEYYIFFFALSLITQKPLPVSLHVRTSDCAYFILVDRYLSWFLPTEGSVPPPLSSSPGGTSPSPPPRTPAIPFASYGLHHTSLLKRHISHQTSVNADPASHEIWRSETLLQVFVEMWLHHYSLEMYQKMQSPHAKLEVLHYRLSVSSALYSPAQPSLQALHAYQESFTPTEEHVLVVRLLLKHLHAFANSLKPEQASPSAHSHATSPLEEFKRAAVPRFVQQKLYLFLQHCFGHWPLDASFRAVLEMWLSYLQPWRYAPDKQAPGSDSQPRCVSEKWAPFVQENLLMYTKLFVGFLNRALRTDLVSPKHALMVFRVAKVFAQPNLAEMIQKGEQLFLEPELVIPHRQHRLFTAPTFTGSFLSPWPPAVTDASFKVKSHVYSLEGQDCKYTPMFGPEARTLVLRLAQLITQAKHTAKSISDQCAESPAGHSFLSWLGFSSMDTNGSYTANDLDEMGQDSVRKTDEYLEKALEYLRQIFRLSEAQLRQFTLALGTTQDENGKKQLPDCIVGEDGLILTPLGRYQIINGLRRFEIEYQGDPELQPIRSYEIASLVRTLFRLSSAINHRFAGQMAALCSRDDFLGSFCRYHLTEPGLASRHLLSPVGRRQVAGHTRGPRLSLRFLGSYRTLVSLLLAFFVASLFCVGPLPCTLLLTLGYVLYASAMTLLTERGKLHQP
# Sequence of UniProt Q969Z0 (Q969Z0 whole entry, looked up): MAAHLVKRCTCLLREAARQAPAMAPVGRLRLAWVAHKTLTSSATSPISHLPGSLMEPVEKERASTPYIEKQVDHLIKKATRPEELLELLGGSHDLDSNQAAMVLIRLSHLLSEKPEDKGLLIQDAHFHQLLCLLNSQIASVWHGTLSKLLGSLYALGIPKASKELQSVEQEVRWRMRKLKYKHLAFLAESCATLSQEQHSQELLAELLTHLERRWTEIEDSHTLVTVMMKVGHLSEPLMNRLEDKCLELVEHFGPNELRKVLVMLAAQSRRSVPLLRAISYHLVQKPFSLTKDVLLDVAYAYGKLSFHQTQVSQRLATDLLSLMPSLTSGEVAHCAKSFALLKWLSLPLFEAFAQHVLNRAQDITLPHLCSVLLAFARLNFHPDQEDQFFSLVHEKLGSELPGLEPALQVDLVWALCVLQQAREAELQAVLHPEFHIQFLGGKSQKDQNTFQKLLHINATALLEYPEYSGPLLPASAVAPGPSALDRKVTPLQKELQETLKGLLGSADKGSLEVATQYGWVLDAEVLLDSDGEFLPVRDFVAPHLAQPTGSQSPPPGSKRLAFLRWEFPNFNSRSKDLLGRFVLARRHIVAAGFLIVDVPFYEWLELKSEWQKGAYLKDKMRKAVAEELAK
# Sequence of UniProt Q9Y4R8 (Q9Y4R8 whole entry, looked up): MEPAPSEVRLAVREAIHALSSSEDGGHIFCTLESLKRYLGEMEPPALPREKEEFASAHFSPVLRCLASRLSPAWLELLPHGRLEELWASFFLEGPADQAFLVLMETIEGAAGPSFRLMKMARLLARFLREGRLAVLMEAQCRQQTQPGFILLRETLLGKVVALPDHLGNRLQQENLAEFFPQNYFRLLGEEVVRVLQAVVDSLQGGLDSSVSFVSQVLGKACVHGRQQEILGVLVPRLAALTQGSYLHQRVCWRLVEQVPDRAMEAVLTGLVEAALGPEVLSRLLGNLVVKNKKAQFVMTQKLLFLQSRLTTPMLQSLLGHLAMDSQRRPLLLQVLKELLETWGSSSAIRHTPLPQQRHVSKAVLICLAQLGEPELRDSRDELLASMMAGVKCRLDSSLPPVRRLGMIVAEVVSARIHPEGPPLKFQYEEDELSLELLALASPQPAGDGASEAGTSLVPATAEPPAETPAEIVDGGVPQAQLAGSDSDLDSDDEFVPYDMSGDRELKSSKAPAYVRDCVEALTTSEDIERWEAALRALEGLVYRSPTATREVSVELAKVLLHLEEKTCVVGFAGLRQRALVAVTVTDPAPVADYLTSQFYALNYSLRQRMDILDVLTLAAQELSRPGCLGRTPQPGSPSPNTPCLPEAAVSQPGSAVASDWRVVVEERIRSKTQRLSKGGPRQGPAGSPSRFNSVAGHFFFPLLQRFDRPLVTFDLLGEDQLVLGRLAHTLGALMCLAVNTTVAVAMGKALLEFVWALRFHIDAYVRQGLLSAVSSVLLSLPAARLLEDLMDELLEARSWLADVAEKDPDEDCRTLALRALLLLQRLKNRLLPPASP
# Sequence of UniProt Q8N5G0 (Q8N5G0 whole entry, looked up): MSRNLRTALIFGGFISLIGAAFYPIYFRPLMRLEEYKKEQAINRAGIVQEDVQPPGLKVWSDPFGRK
Target,log2 fold change [1],log2 fold change (volasertib),log2 fold change [2],log2 fold change (epoxomicin),log2 fold change [3],log2 fold change [4],log2 fold change [5],log2 fold change (rosiglitazone),log2 fold change [6],log2 fold change [7]
SRSF10 (UniProt O75494),0.141,0.274,-0.197,-0.408,0.047,0.276,-0.127,-0.073,0.498,0.237
SMPD4 isoform 4 (UniProt Q9NXE4),-0.067,-0.076,0.068,-0.008,-0.049,-0.081,0.036,0.075,-0.075,-0.32 (active)
TJP2 isoform 7 (UniProt Q9UDY2),-0.128,-0.298,-0.018,0.01,-0.041,-0.083,0.015,0.07,-0.021,-0.094
TECR (UniProt Q9NZ01),-0.116,-0.24 (active),0.015,0.026,0.021,-0.085,0.042,0.043,-0.063,-0.347 (active)
SUPT5H (UniProt O00267),-0.018,-0.224 (active),0.084,0.062,-0.054,-0.065,0.056,0.057,-0.056,-0.117
SUGP1 (UniProt Q8IWZ8),-0.155,-0.341 (active),0.056,0.062,-0.102,-0.007,0.021,0.042,-0.028,-0.081
SMARCE1 (UniProt Q969G3),-0.006,-0.125,0.087,-0.033,-0.071,0.053,-0.036,-0.222,0.058,-0.045
TBRG4 (UniProt Q969Z0),-0.361,-0.583,-0.003,0.12,-0.034,0.009,0.111,0.073,0.047,-1.19 (active)
SLC7A6OS (UniProt Q96CW6),-0.027,-0.084,-0.042,0.01,-0.07,-0.038,0.004,-0.06,-0.05,0.055
SNX11 (UniProt Q9Y5W9),-0.167,-0.324,0.066,-0.031,-0.097,-0.022,-0.024,-0.007,0.167,-0.646 (active)
SRSF11 (UniProt Q05519),-0.088,-0.311 (active),0.074,0.047,-0.022,-0.072,0.02,0.006,-0.018,0.128
SRRM2 (UniProt Q9UQ35),-0.025,0.009,0.046,-0.071,-0.016,-0.072,0.053,0.046,0.062,-0.222
SSB (UniProt P05455),-0.154,-0.131,0.083,-0.011,0.015,0.04,-0.012,0.044,-0.001,-0.194
SRSF2 (UniProt Q01130),0.087,0.134,-0.027,-0.069,0.047,0.022,-0.082,-0.024,0.045,0.054
STX17 (UniProt P56962),-0.273,-0.357 (active),-0.06,0.062,-0.067,0.011,-0.02,0.089,-0.126,-0.278
SLC9A6 isoform 2 (UniProt Q92581),0.047,-0.081,0.009,-0.013,-0.003,-0.003,-0.026,-0.013,-0.039,-0.071
STARD3NL (UniProt O95772),0.037,-0.022,-0.036,-0.085,0.007,-0.014,-0.068,0.014,-0.058,-0.371 (active)
TAMM41 isoform 3 (UniProt Q96BW9),-0.209,-0.312 (active),-0.004,0.02,-0.02,0.022,0.013,0.005,-0.052,-0.362 (active)
TELO2 (UniProt Q9Y4R8),-0.083,-0.359 (active),-0.017,-0.093,-0.031,0.005,0.123,0.036,0.154,-0.052
SMIM20 isoform 2 (UniProt Q8N5G0),0.069,0.048,-0.033,0.483 (active),0.038,-0.065,0.007,0.036,0.051,0.002
TIMM29 (UniProt Q9BSF4),0.044,-0.071,0.019,-0.013,0.027,-0.035,0,-0.016,-0.103,0.062
SRPRA (UniProt P08240),-0.116,-0.107,0.007,0.02,-0.07,-0.036,0.032,-0.002,-0.055,0.009
SUCLA2 (UniProt Q9P2R7),0.013,-0.105,0.052,0.016,0.01,-0.049,0.018,0.065,-0.071,-0.05
SRSF6 (UniProt Q13247),0.011,0.174,0.116,-0.181,-0.004,0.028,-0.08,-0.043,0.207,0.315
TBK1 (UniProt Q9UHD2),-0.093,-0.232,0.055,0.019,0.002,0.023,-0.033,0.076,0.172,-0.152
SREK1 isoform 2 (UniProt Q8WXA9),-0.122,-0.22,0.037,-0.021,0.021,-0.098,-0.029,0.015,0.026,-0.035
TBC1D24 (UniProt Q9ULP9),0.025,-0.028,0.05,-0.011,-0.006,-0.175,0.018,0.075,-0.067,-0.236
STK25 (UniProt O00506),-0.031,-0.107,0.024,0.033,-0.041,-0.008,-0.024,0.077,0.017,-0.216
SNX1 (UniProt Q13596),-0.135,-0.113,0.096,0.037,-0.096,-0.107,0.003,0.079,-0.029,-0.605 (active)
SLK isoform 2 (UniProt Q9H2G2),-0.095,-0.161,0.05,0.052,-0.002,-0.271 (active),-0.016,0.041,-0.022,-0.152
